Results as given in ChEMBL document CHEMBL3988442, “University of Dundee, Small-Polar-MMV Screening Library” (2021).
For part of these data: Results with a measured potency or affinity are listed apart.

How the values were obtained:
Set-up in all cases: scale not given: direction of the effect not stated beside the values
[1] = target: Protein translocase subunit SecA (Escherichia coli (strain K12)) (UniProt P10408); experiment: Assay to Identify E. coli SecA ATPase Inhibitors; type: functional; details: 30 µM
[2] = target: T1, Ubiquitin-activating enzyme e1, putative (Leishmania donovani (strain BPK282A1)) (UniProt E9BSI1); experiment: Leishmania donovani Ubiquitin Activating Enzyme (LdE1); type: functional; details: 30 µM
T1 sequence (whole entry): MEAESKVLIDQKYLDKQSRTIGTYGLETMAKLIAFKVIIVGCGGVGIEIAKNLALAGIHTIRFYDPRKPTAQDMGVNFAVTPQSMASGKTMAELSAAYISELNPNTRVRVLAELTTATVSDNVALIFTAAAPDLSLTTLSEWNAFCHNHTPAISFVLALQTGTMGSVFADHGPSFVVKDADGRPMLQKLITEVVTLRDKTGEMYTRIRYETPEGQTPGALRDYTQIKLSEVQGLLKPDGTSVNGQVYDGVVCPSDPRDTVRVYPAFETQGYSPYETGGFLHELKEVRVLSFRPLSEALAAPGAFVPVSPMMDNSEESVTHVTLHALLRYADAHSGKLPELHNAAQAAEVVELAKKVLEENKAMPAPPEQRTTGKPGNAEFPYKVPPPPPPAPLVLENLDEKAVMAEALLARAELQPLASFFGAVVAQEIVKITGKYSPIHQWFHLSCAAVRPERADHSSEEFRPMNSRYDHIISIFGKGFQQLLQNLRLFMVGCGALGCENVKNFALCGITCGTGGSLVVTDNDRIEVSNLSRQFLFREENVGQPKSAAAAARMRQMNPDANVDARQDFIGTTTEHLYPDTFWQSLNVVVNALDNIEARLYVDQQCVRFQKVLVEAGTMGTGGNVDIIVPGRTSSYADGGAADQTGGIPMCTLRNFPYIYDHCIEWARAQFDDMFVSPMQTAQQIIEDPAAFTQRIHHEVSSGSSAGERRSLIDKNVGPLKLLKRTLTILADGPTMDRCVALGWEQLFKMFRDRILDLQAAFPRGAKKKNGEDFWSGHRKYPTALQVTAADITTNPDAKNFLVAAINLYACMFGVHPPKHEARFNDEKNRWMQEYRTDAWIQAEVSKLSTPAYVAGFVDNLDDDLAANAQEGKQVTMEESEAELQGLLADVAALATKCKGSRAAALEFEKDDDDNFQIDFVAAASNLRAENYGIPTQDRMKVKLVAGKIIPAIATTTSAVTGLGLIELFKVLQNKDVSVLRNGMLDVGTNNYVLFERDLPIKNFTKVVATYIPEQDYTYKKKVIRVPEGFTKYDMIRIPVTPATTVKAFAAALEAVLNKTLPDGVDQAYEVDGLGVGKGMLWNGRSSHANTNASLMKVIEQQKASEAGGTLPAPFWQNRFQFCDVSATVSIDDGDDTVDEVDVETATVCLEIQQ

[3] = target: Sialic acid-binding Ig-like lectin 9 (Homo sapiens) (UniProt Q9Y336); experiment: Hs-Siglec9 ALPHAscreen SOP 20170721; details: 10 µM
Trypanosoma cruzi = experiment: Trypanosoma cruzi phosphomannomutase and mannose-1-phosphate guanylyltransferase assay; type: functional; details: 10 µM
[4] = target: T2, Arginase-2, mitochondrial (Homo sapiens) (UniProt P78540); experiment: in vitro enzyme assay to detect the production of urea directly proportional to the activity of Arginase II; type: functional; details: 33.3 µM; further: in the data most compounds retested in dose-response had high values
T2 sequence (whole entry): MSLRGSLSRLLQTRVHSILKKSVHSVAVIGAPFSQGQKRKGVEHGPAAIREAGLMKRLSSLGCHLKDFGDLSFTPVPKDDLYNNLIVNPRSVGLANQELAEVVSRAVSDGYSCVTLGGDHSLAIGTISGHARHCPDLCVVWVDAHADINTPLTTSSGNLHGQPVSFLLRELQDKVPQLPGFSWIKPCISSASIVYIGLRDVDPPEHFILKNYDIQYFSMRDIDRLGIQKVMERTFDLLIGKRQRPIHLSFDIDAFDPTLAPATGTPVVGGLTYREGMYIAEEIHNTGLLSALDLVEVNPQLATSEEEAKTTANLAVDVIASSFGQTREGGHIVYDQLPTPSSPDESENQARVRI

[5] = target: T3, Proteasome subunit beta (Trypanosoma cruzi) (UniProt O96673); experiment: Trypanosoma cruzi proteasome chymotrypsin-like activity (TcProtChymo) assay.; further: in the data most compounds retested in dose-response had high values; type: functional; details: 9.37 µM
T3 sequence (whole entry): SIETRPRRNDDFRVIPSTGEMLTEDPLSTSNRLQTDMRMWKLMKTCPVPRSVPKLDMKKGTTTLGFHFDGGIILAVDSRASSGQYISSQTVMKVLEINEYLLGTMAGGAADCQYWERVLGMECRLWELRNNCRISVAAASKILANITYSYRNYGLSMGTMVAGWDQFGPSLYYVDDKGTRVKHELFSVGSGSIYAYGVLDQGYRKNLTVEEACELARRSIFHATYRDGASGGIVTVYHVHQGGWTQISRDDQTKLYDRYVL

Homo sapiens = species: Homo sapiens; experiment: To identify inhibition of the IFN signalling (Jak-Stat) pathway via expression of an eGFP reporter gene under the control of an IFN-stimulated response element (ISRE) containing MxA promoter.; type: functional; details: 30 µM
[6] = target: T4, Tyrosyl-tRNA synthetase, putative (Trypanosoma cruzi (strain CL Brener)) (UniProt Q4DSP6); experiment: Trypanosoma cruzi tyrosyl tRNA synthetase (TcYRS) _High Tyrosine SOP; type: functional; details: 30 µM; further: in the data most compounds retested in dose-response had high values
T4 sequence (whole entry): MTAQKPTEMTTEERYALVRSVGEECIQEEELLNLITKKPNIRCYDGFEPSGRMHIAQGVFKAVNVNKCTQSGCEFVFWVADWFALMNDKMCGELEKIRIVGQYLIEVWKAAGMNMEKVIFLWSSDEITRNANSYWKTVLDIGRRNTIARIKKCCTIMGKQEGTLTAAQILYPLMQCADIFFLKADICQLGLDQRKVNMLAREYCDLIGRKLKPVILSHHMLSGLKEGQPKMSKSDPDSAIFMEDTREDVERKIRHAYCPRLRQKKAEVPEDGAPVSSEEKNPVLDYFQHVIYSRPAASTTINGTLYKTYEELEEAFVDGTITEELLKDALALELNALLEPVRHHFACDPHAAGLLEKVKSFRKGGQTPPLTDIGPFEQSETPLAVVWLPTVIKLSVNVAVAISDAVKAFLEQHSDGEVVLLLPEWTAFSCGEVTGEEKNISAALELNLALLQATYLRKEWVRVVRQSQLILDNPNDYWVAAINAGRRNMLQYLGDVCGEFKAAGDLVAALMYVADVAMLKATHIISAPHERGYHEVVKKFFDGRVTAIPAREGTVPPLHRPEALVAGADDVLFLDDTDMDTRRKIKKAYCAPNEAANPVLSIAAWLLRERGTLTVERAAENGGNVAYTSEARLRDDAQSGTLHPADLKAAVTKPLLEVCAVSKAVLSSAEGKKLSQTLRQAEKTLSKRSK

[7] = target: T4, Tyrosyl-tRNA synthetase, putative (Trypanosoma cruzi (strain CL Brener)); experiment: Trypanosoma cruzi tyrosyl tRNA synthetase (TcYRS) SOP; type: functional; details: 30 µM
[8] = target: Chromo domain-containing protein 1 (Saccharomyces cerevisiae (strain ATCC 204508 / S288c) (Baker's yeast)) (UniProt P32657); experiment: ScCHD-1 Enzyme Inhibition Assay; type: functional; details: 30 µM; further: in the data most compounds retested in dose-response had high values
Chain of Chromo domain-containing protein 1 (Saccharomyces cerevisiae (strain ATCC 204508 / S288c) (Baker's yeast)) (P32657 whole entry, the tested form may be a part): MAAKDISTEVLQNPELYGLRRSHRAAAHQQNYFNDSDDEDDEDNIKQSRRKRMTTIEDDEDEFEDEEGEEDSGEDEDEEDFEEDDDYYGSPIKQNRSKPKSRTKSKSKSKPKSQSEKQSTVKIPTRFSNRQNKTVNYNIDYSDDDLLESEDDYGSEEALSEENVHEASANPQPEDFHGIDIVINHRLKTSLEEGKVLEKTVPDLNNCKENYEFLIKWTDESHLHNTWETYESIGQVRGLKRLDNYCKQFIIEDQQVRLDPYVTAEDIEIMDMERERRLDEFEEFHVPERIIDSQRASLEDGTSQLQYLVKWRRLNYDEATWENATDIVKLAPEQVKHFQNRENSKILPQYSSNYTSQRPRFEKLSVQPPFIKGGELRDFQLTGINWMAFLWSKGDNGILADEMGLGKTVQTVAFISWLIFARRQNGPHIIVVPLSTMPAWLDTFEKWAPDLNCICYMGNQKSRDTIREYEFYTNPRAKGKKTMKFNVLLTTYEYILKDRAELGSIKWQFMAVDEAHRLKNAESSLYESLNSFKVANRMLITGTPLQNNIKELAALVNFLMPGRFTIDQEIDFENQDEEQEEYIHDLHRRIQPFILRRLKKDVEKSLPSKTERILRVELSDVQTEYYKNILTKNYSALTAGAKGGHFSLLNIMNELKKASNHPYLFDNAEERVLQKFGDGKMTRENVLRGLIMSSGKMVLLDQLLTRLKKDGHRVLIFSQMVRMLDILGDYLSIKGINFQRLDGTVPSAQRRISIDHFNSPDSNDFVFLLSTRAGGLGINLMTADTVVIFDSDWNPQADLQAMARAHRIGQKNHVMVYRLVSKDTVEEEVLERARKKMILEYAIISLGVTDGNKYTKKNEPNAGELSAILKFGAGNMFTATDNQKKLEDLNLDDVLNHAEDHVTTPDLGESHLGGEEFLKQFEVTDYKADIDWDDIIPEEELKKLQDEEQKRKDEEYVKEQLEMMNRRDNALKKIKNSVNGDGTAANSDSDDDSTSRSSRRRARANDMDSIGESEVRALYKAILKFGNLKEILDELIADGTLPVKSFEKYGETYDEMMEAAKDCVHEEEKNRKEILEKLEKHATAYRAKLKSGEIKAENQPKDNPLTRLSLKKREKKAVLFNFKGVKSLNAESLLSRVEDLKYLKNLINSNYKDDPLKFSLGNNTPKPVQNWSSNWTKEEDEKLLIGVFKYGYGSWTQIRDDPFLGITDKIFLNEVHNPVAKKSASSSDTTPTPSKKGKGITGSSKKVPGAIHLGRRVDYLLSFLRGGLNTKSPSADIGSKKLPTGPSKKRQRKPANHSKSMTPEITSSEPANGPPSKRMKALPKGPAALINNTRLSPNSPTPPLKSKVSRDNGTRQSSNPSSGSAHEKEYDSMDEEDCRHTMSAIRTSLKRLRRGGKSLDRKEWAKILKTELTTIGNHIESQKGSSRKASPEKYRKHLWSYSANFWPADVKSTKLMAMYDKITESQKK

Chain of Protein translocase subunit SecA (Escherichia coli (strain K12)) (P10408 whole entry): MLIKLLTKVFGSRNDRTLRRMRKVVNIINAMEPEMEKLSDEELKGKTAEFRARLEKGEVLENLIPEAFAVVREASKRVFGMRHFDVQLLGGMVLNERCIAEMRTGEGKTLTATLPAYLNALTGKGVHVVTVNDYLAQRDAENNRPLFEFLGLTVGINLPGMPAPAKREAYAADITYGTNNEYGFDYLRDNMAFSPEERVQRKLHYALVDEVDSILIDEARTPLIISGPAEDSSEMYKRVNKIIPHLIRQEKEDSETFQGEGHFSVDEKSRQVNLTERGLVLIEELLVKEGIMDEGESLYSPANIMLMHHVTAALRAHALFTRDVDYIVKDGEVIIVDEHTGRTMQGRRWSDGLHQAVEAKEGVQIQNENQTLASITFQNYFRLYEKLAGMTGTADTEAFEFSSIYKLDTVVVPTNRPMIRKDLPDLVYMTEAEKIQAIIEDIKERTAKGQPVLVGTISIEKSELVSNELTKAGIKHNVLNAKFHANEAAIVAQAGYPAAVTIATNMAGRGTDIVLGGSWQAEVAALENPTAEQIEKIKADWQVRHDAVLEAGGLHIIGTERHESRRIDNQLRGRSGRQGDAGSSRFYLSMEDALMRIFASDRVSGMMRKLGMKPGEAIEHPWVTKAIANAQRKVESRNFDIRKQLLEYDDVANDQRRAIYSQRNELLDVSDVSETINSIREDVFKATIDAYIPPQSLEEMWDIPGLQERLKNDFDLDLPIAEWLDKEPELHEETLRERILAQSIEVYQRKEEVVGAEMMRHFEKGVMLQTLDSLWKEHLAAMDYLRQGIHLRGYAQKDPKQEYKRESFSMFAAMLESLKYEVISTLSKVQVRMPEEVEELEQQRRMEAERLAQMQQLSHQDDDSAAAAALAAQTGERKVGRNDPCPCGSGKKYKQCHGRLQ
Chain of Sialic acid-binding Ig-like lectin 9 (Homo sapiens) (Q9Y336 whole entry): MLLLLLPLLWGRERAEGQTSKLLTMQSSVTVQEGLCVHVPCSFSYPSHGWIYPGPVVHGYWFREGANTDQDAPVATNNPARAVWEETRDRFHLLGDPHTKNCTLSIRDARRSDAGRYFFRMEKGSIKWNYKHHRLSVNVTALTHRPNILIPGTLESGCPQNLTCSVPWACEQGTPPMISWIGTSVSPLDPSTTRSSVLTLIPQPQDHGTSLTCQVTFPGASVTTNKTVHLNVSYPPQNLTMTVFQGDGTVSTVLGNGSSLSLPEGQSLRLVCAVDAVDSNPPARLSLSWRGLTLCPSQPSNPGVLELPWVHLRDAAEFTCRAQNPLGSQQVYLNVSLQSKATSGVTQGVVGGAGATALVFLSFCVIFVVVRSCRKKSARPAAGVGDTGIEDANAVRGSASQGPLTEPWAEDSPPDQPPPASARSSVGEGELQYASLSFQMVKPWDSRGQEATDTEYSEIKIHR

Row | Structure (SMILES) | Percent Effect [1] [%] | Percent Effect [2] [%] | Percent Effect [3] [%] | Percent Effect (Trypanosoma cruzi) [%] | Percent Effect [4] [%] | Percent Effect [5] [%] | Percent Effect (Homo sapiens) [%] | Percent Effect [6] [%] | Percent Effect [7] [%] | Percent Effect [8] [%]
1 | CC(C)CC(=O)N1C[C@@H]2CCN(c3ncccn3)C[C@@H]2C1 | -0.224 | 11.7 | -0.117 | 0.375 | -5.02 | 14.2 | 17.9 | 0 | -10 | -10.7
2 | COc1ccccc1OCC(=O)NS(=O)(=O)c1ccccc1Br | -3.71 | 13 | 10.4 | 5.78 | 5.12 | 3.51 | 4.3 | 0 | 16.5 | -9.19
3 | Cn1nc2c(cc1=O)CN(Cc1nnc(C3CC3)o1)CC2 | -3.12 | 51.3 | -13.6 | -6.29 | 0.41 | 6.91 | 36.5 | -11 | -6.02 | -6.1
4 | Cn1cc(N2CC3(COCCN(Cc4ccsc4)C3)OCC2=O)cn1 (stereo not given) | -9.04 | -1.3 | 10.7 | -1.46 | 0.405 | 2.21 | 6.9 | 4.74 | -5.13 | 2.44
5 | O=C(c1cc(C2CC2)on1)N1CC[C@]2(C[C@H](Oc3cccnc3)CO2)C1 | -7.12 | 1.3 | -0.278 | 6.52 | -12.2 | 6.27 | -3.24 | 1.58 | 5.13 | 0.522
6 | CCOCC1CN(Cc2cnn(C)c2)Cc2nn(C)cc21 (stereo not given) | 0.939 | -3.9 | -4.11 | -5.36 | 0.81 | 10.2 | 4.03 | -1.58 | 0 | 2.52
7 | O=C1CC(c2ccsc2)c2sc(C(=O)O)c(-c3ccccc3)c2N1 (stereo not given) | -4.21 | 8.11 | 8.19 | 5.92 | 21.3 | 21.9 | 11.7 | 4.79 | 12.2 | 33.2
8 | CC(C)NC(=O)C1CN(C(=O)c2ccco2)CC12CCOCC2 (stereo not given) | -1.7 | 9.09 | -6.62 | 3.41 | 3.24 | 10.2 | -3.41 | 8.95 | 12.8 | -4.15
9 | Cn1cc(CN2CCC3(CC(=O)N(c4ccc5c(c4)OCO5)C3)C2)cn1 (stereo not given) | -2.97 | 1.3 | -2.34 | 1.85 | -2.43 | -1.15 | 4.19 | 4.74 | 5.13 | -0.178
10 | CN(Cc1cn2ccccc2n1)C1CCCN(c2cccnn2)C1 (stereo not given) | -0.768 | 26 | -7.59 | 0.187 | -4.71 | 15.1 | -3.7 | 7.84 | 18.8 | -9.66
11 | Cc1nc[nH]c1CN1CCN(C(=O)c2cccs2)[C@H]2CS(=O)(=O)C[C@H]21 | -6.02 | 2.7 | 2.06 | -2.81 | 3.85 | 4.62 | 5.03 | 4.79 | 14.6 | -2.09
12 | CC(C)c1noc(CCC(=O)NCC2CCOC2)n1 (stereo not given) | -1.25 | 0 | -0.749 | 0.602 | -5.32 | 10.8 | 2.04 | 8.95 | 17.9 | -9.05
13 | Cc1cc(NCc2cc3n(n2)CCCN(S(C)(=O)=O)C3)ncn1 | -8.82 | 2.7 | 4.07 | 3.59 | 5.94 | 4.97 | 0.911 | 3.72 | 12.2 | 0.638
14 | CCCc1cc(C(=O)N2CCCC2c2cccnc2)[nH]n1 (stereo not given) | -2.28 | 13.5 | 7.33 | 2.81 | 4.54 | 17.1 | 10.1 | 4.79 | 14.6 | -3.7
15 | CC(C)c1nc(C2CCCN(Cc3nnc(C4CC4)o3)C2)no1 (stereo not given) | 3.18 | -2.67 | 5.21 | 0 | 4.88 | 0.933 | 4.85 | -1.58 | -2.56 | -1.26
16 | O=C(COCc1ccccc1)N1CCC(OCc2cccnc2)CC1 | -7.79 | 2.7 | 2.89 | -4.95 | -0.35 | 9.42 | 35.8 | 5.85 | 12.2 | -2.8
17 | Cc1ccc(-c2nc(CN3CCc4c(ncn4C)C3)cs2)o1 | -4.38 | 2.56 | -16.5 | 11.9 | -6.56 | 24.3 | 2.62 | 11 | 18.1 | 37.3
18 | O=C(O)c1cc(-c2cccnc2)cc(S(=O)(=O)N2CCCCCC2)c1 | -7.1 | 5.41 | 3.44 | -3.4 | 0.35 | 12.7 | 8.29 | 5.85 | -2.44 | -1.87
19 | COc1cc(C)c(S(=O)(=O)NCc2cccnc2N(C)C)c(C)c1 | 0.224 | 23.4 | -2.16 | 0 | -5.53 | 19.8 | 52.1 | 4.9 | 28.2 | -10.7
20 | CCc1n[nH]c(C2CN(C(=O)c3ncoc3C(C)C)CCO2)n1 (stereo not given) | 1.99 | 15.6 | 8.33 | -0.746 | -2.25 | 2.46 | 17.6 | 2.94 | 18.8 | -8.96
21 | O=S(=O)(CCCN1CCCC1Cn1cccn1)c1ccccc1 (stereo not given) | -5.34 | 7.79 | 19.1 | -2.24 | -0.205 | 7.19 | 2.19 | 6.86 | 16.5 | -5.4
